According to PubChem BioAssay (NCI):
About 79,000 compounds went through this panel and 15% of them were active in at least one assay; those are over-represented in the sample as a whole. Unmarked numbers belong to inactive results. Calls of active or inactive are those of the source. No stated cut-off is given here; in the data, active means growth inhibition above about 70%; inactive means the rest.

Tests used:
[1] = NCI Yeast Anticancer Drug Screen. Data for the rad50 strain (AID 155);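 further: 0% = growth of vehicle-only cultures of the same strain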; conditions: S. cerevisiae rad50 strain growth inhibition; at 50.0 µM; hits give high values
Procedure, shortened: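 Relative growth inhibition (compound vs vehicle) was measured in yeast with a defined repair-gene alteration.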

[2] = NCI Yeast Anticancer Drug Screen. Data for the mec2-1 strain (AID 157); conditions: S. cerevisiae mec2-1 strain, at 50.0 µM, hits give high values
Procedure, shortened: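 Yeast mec2-1 mutant treated with compound. Readout: growth inhibition vs vehicle controls.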

[3] = NCI Yeast Anticancer Drug Screen. Data for the sgs1 mgt1 strain (AID 161);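 further: 0% = growth of cultures given vehicle only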; conditions: S. cerevisiae sgs1 mgt1 strain, at 50.0 µM, hits give high values
Procedure, shortened: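 Read-out: growth inhibition vs vehicle controls. Cells: mutant yeast strain deficient in DNA damage repair.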

[4] = NCI Yeast Anticancer Drug Screen. Data for the cln2 rad14 strain (AID 165);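 further: 0% = growth equal to vehicle treated cultures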; conditions: S. cerevisiae cln2 rad14 strain, at 50.0 µM, hits give high values
Procedure, shortened: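 cln2 rad14 yeast strain; compound exposure; growth inhibition read vs vehicle controls.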

[5] = NCI Yeast Anticancer Drug Screen. Data for the bub3 strain (AID 167); conditions: S. cerevisiae bub3 mutant strain, at 50.0 µM, hits give high values
Procedure, shortened: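 Screening used yeast with an engineered genetic alteration affecting cell cycle control. Compound-exposed cultures were compared with vehicle cultures, and reduced growth was taken as inhibition.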

[6] = NCI Yeast Anticancer Drug Screen. Data for the mlh1 rad18 strain (AID 175); conditions: S. cerevisiae mlh1 rad18 strain growth inhibition; at 50.0 µM; hits give high values
Procedure, shortened: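 Yeast w/ defined DNA-repair lesions; compound exposure; growth vs vehicle controls → % inhibition.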

## c1ccc2c(c1)CCc1ccccc1N=N2
[1]
  growth inhibition: -8.1%
[2]
  growth inhibition: -1.55%
[3]
  growth inhibition: -17.1%
[4]
  growth inhibition: -30.4%
[5]
  growth inhibition: -1.4%
[6]
  growth inhibition: 5.35%

## CC(C)(O)C(O)(c1ccccc1)c1ccccc1
[1]
  growth inhibition: 2.65%
[2]
  growth inhibition: 2.75%
[3]
  growth inhibition: 16.7%
[4]
  growth inhibition: 6.5%
[5]
  growth inhibition: 5.95%
[6]
  growth inhibition: 12.8%

## CN(C)c1ccccc1N(C)C
[1]
  growth inhibition: 5.5%
[2]
  growth inhibition: -15.4%
[3]
  growth inhibition: -14.9%
[4]
  growth inhibition: -8.2%
[5]
  growth inhibition: -1.35%
[6]
  growth inhibition: -13%

## CC1=CC(C)(C)NC(=S)N1C1CCCCC1
[1]
  growth inhibition: 9.75%
[2]
  growth inhibition: -6.85%
[3]
  growth inhibition: 6.3%
[4]
  growth inhibition: -5%
[5]
  growth inhibition: 6.55%
[6]
  growth inhibition: 14.6%

## Cc1ccc(Cc2cc(=O)[nH]c(=S)[nH]2)cc1
[1]
  growth inhibition: -1.05%
[2]
  growth inhibition: 4.05%
[3]
  growth inhibition: -6.15%
[4]
  growth inhibition: -26.9%
[5]
  growth inhibition: -11.6%
[6]
  growth inhibition: -3.35%

## COc1ccc(-c2cc(C)cc(O)c2)c(OC)c1OC
[1]
  growth inhibition: 7.5%
[2]
  growth inhibition: 6.2%
[3]
  growth inhibition: 21.4%
[4]
  growth inhibition: -8.2%
[5]
  growth inhibition: -9.3%
[6]
  growth inhibition: -11.3%

## Nc1ncnc2c1ncn2C1OC(COP(=O)(O)OP(=O)(O)OCC2OC([n+]3cccc(C=O)c3)C(O)C2O)C(O)C1O (stereo unspecified)
[1]
  growth inhibition: 10.6%
[2]
  growth inhibition: 4.4%
[3]
  growth inhibition: 6.85%
[4]
  growth inhibition: -4.1%
[5]
  growth inhibition: 0.6%
[6]
  growth inhibition: 12.3%

## Cc1ccc(NC(=O)C(Br)C(Br)c2ccccc2)cc1Cl (stereo unspecified)
[1]
  growth inhibition: 94.2% (active)
[2]
  growth inhibition: 95.8% (active)
[3]
  growth inhibition: 96.6% (active)
[4]
  growth inhibition: 95.2% (active)
[5]
  growth inhibition: 94.7% (active)
[6]
  growth inhibition: 95.8% (active)

## COC(=O)c1nnn(-c2ccccc2C(C)C)c1C(=O)c1ccccc1
[1]
  growth inhibition: 7%
[2]
  growth inhibition: -8.85%
[3]
  growth inhibition: -0.9%
[4]
  growth inhibition: -5.75%
[5]
  growth inhibition: -21.4%
[6]
  growth inhibition: 24.5%

## CCC(=O)c1cc2c(cc1O)CC(C(=O)CC)c1ccccc1-2 (stereo unspecified)
[1]
  growth inhibition: 13.3%
[2]
  growth inhibition: 6.55%
[3]
  growth inhibition: 17%
[4]
  growth inhibition: -2.55%
[5]
  growth inhibition: 11.2%
[6]
  growth inhibition: 12.4%

## NC(=O)c1cc(Br)ccc1O
[1]
  growth inhibition: 11.2%
[2]
  growth inhibition: -12.7%
[3]
  growth inhibition: 6.9%
[4]
  growth inhibition: 8.9%
[5]
  growth inhibition: -19.4%
[6]
  growth inhibition: 17.2%

## CN(C)c1ccc(/C=C(\C#N)c2cccc(F)c2)cc1
[1]
  growth inhibition: -4.85%
[2]
  growth inhibition: 0.3%
[3]
  growth inhibition: 1.5%
[4]
  growth inhibition: -14.2%
[5]
  growth inhibition: 3.4%
[6]
  growth inhibition: -20.2%

## O=C(Nc1ccccc1)Nc1cc(C(F)(F)F)ccc1Cl
[1]
  growth inhibition: 36%
[2]
  growth inhibition: 18.6%
[3]
  growth inhibition: 4.15%
[4]
  growth inhibition: -10.2%
[5]
  growth inhibition: 2.95%
[6]
  growth inhibition: -17.1%

## CCCCCCCC(=O)OCC(COC(=O)CCCCCCC)OC(=O)CCCCCCC
[1]
  growth inhibition: 40.8%
[2]
  growth inhibition: 3.6%
[3]
  growth inhibition: 1.6%
[4]
  growth inhibition: -33.5%
[5]
  growth inhibition: 9.55%
[6]
  growth inhibition: 27.1%

## NC(=O)C[n+]1cccc(C(=O)Nc2ccccc2)c1
[1]
  growth inhibition: 17.4%
[2]
  growth inhibition: 4.45%
[3]
  growth inhibition: 7.25%
[4]
  growth inhibition: -43.2%
[5]
  growth inhibition: 23.2%
[6]
  growth inhibition: 10.7%

## CC1(C)C=C(C(=O)O)C(C)(C)N1O
[1]
  growth inhibition: -8.95%
[2]
  growth inhibition: -25.8%
[3]
  growth inhibition: 5.65%
[4]
  growth inhibition: 6.9%
[5]
  growth inhibition: 14.3%
[6]
  growth inhibition: 2.25%

## O=C(NCCCl)NCc1ccccc1
[1]
  growth inhibition: -10.9%
[2]
  growth inhibition: 2.35%
[3]
  growth inhibition: 1.4%
[4]
  growth inhibition: -40.1%
[5]
  growth inhibition: -15.2%
[6]
  growth inhibition: -2%

## COc1cc(O)c(C(C)=O)c(O)c1O
[1]
  growth inhibition: -20.4%
[2]
  growth inhibition: -12.8%
[3]
  growth inhibition: -3.1%
[4]
  growth inhibition: -36.7%
[5]
  growth inhibition: 4.8%
[6]
  growth inhibition: 6.45%

## OC(CI)C1OCOC(CI)C1O (stereo unspecified)
[1]
  growth inhibition: -11.7%
[2]
  growth inhibition: 3.65%
[3]
  growth inhibition: 10.7%
[4]
  growth inhibition: -26.5%
[5]
  growth inhibition: -3.75%
[6]
  growth inhibition: 16.4%

## CN1C(=O)C2C(C1=O)[C@H]1c3ccccc3C=CN1[C@@H]2C(=O)c1ccccc1 (stereo partly specified)
[1]
  growth inhibition: 13.2%
[2]
  growth inhibition: 7.7%
[3]
  growth inhibition: -0.25%
[4]
  growth inhibition: 0.6%
[5]
  growth inhibition: -3.8%
[6]
  growth inhibition: 10.1%

## COC(=O)CC(NC(=O)C(Cc1cncn1C(=O)OCc1ccccc1)NC(=O)OCc1ccccc1)C(=O)O (stereo unspecified)
[1]
  growth inhibition: 10.2%
[2]
  growth inhibition: 3.25%
[3]
  growth inhibition: 0.45%
[4]
  growth inhibition: 6.8%
[5]
  growth inhibition: 0.05%
[6]
  growth inhibition: -4.55%

## O=C(NC12CC3CC(CC(C3)C1)C2)C(=O)c1c[nH]c2ccc(Br)cc12
[1]
  growth inhibition: -21.9%
[2]
  growth inhibition: -20.3%
[3]
  growth inhibition: -14.1%
[4]
  growth inhibition: -21.4%
[5]
  growth inhibition: -2.95%
[6]
  growth inhibition: -52.4%

## CN(C)C(=O)C(c1ccccc1)P(=O)(c1ccccc1)c1ccccc1 (stereo unspecified)
[1]
  growth inhibition: -7.9%
[2]
  growth inhibition: -12.1%
[3]
  growth inhibition: -0.9%
[4]
  growth inhibition: -26.6%
[5]
  growth inhibition: -21.2%
[6]
  growth inhibition: -5.25%

## CC1(C)OC(=O)c2ccccc21
[1]
  growth inhibition: 30.1%
[2]
  growth inhibition: 3%
[3]
  growth inhibition: -5.05%
[4]
  growth inhibition: -14.8%
[5]
  growth inhibition: 1.35%
[6]
  growth inhibition: 2.2%

## Cn1c(N)cc(=O)nc1N
[1]
  growth inhibition: -7.55%
[2]
  growth inhibition: 2.05%
[3]
  growth inhibition: 6.2%
[4]
  growth inhibition: 10.7%
[5]
  growth inhibition: -1%
[6]
  growth inhibition: 8.2%

## C#CCNC(=O)NC(CCCCNC(=O)OCc1ccccc1)C(=O)OCc1ccccc1 (stereo unspecified)
[1]
  growth inhibition: -7.05%
[2]
  growth inhibition: 2.9%
[3]
  growth inhibition: -10.8%
[4]
  growth inhibition: 10.3%
[5]
  growth inhibition: 3.55%
[6]
  growth inhibition: -4.8%

## CC(=O)O[C@H]1CC[C@@]2(C)[C@@H](CC[C@@H]3[C@@H]2CC(=O)[C@@]2(C)[C@H]3C[C@@H]3CC(C)=CC(=O)[C@@H]32)C1
[1]
  growth inhibition: 48.2%
[2]
  growth inhibition: -7.55%
[3]
  growth inhibition: 28.6%
[4]
  growth inhibition: -20.6%
[5]
  growth inhibition: -34.9%
[6]
  growth inhibition: 28%

## C[C@H]1C(=O)CCC2[C@]3(C)CC4OC(=O)C5(CC[C@@]6(C)CCC(C)(C)CC6C45C)C3CC[C@@]21C (stereo partly specified)
[1]
  growth inhibition: -0.7%
[2]
  growth inhibition: -7.25%
[3]
  growth inhibition: -25.9%
[4]
  growth inhibition: -3.65%
[5]
  growth inhibition: -34.9%
[6]
  growth inhibition: -15%

## CC(=O)[C@H]1CC[C@@H]2[C@]1(C)CC1OC13[C@@]21C=C[C@@]2(CC(=O)CC[C@]32C)C2C(=O)OC(=O)C21 (stereo partly specified)
[1]
  growth inhibition: 17.6%
[2]
  growth inhibition: 4.45%
[3]
  growth inhibition: 40.8%
[4]
  growth inhibition: 18.5%
[5]
  growth inhibition: 3.95%
[6]
  growth inhibition: 22.9%

## CN(C(=O)C(Cl)Cl)c1ccc(-c2csc(Cc3ccccc3)n2)cc1
[1]
  growth inhibition: 38.7%
[2]
  growth inhibition: 6.3%
[3]
  growth inhibition: 1.05%
[4]
  growth inhibition: 7.05%
[5]
  growth inhibition: 34.8%
[6]
  growth inhibition: 28.2%

## Cc1cc2c(c(N)c1C)C(=O)c1ccccc1C2=O
[1]
  growth inhibition: 18.4%
[2]
  growth inhibition: 11.4%
[3]
  growth inhibition: 31.7%
[4]
  growth inhibition: 10.9%
[5]
  growth inhibition: 26.2%
[6]
  growth inhibition: 6.7%

## CCN(CC)CCSc1nnc(-c2cc(OC)c(OC)c(OC)c2)o1
[1]
  growth inhibition: 32.5%
[2]
  growth inhibition: 1.1%
[3]
  growth inhibition: -21.1%
[4]
  growth inhibition: 14.8%
[5]
  growth inhibition: 4.2%
[6]
  growth inhibition: -9.85%

## CCc1ccc(O)c(CN2CCN(Cc3cc(CC)ccc3O)CC2)c1
[1]
  growth inhibition: -2.85%
[2]
  growth inhibition: -15.7%
[3]
  growth inhibition: 20.5%
[4]
  growth inhibition: -18.4%
[5]
  growth inhibition: -4.8%
[6]
  growth inhibition: 17.1%

## O=S1(=O)Cc2ccccc2O1
[1]
  growth inhibition: 4.25%
[2]
  growth inhibition: 5.2%
[3]
  growth inhibition: 28.6%
[4]
  growth inhibition: -3.2%
[5]
  growth inhibition: -19%
[6]
  growth inhibition: 33%

## COc1cc(/C=C(\C#N)c2ccccn2)cc(Br)c1O
[1]
  growth inhibition: -7.35%
[2]
  growth inhibition: 5.15%
[3]
  growth inhibition: -3.9%
[4]
  growth inhibition: 17.2%
[5]
  growth inhibition: 25.8%
[6]
  growth inhibition: -21.6%

## CCNCCCCNCC
[1]
  growth inhibition: 4.25%
[2]
  growth inhibition: -14.9%
[3]
  growth inhibition: -18.6%
[4]
  growth inhibition: 8.1%
[5]
  growth inhibition: -3.85%
[6]
  growth inhibition: 2.3%

## c1cnc(NC(Nc2cnccn2)C2CCCCC2)cn1
[1]
  growth inhibition: -2.25%
[2]
  growth inhibition: -1.55%
[3]
  growth inhibition: -6.6%
[4]
  growth inhibition: -20.9%
[5]
  growth inhibition: 4.25%
[6]
  growth inhibition: 1.35%

## CCOC(=O)c1ccc(NC(=S)NC(=O)c2cccc([N+](=O)[O-])c2)cc1
[1]
  growth inhibition: -3.15%
[2]
  growth inhibition: 6.55%
[3]
  growth inhibition: 16.1%
[4]
  growth inhibition: -12.8%
[5]
  growth inhibition: 15.1%
[6]
  growth inhibition: 15.2%

## CC(C)c1nc2c(c(=O)o1)CCS2
[1]
  growth inhibition: -5.5%
[2]
  growth inhibition: -5.75%
[3]
  growth inhibition: -7.9%
[4]
  growth inhibition: -8.1%
[5]
  growth inhibition: -1.4%
[6]
  growth inhibition: -11.9%

## CC(=O)N1CCN(C=S)CC1
[1]
  growth inhibition: -16.5%
[2]
  growth inhibition: -9.6%
[3]
  growth inhibition: -5.65%
[4]
  growth inhibition: 15.8%
[5]
  growth inhibition: -4.05%
[6]
  growth inhibition: -15.5%

## CCCC[n+]1cccc(C(N)=O)c1
[1]
  growth inhibition: -3.55%
[2]
  growth inhibition: -19.9%
[3]
  growth inhibition: 3.35%
[4]
  growth inhibition: 0.4%
[5]
  growth inhibition: 12.8%
[6]
  growth inhibition: -2.15%
